Measured values taken from PubChem BioAssay (NCATS).
Records with an inconclusive call do not appear. Entries that show only a call come without a potency. Values without a mark were called inactive. Calls of active or inactive are those of the source. Calls follow the shape of the dose curve; as a rule, active = well fitted curve in the direction sought with a large enough effect; inconclusive = small, poorly fitted or top-dose-only effect, or another doubt; inactive = no such curve, though single readings can be large; an effect the other way counts as inactive or inconclusive.

Legend:
[1] = molecular target: Rap guanine nucleotide exchange factor 3 (Homo sapiens) (UniProt O95398); assay: Confirmatory qHTS for antagonist of cAMP-regulated guanine nucleotide exchange factor 3 (EPAC1) (AID 1645880); also: nearly all actives have a fitted effect of over 55% in size; also: potency is read from the fitted curve at half-maximal effect
Summary of the method: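 Nucleotide exchange uses 100 nM EPAC1, 250 nM RAP1B-BODIPY-GDP and 50 uM GDP, with compounds in a concentration-titration series. After 5 min at room temperature, fluorescence (480 nm ex/540 nm em) is read every 5 min for 30 min. Data are normalized to control ATA and DMSO.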

[2] = molecular target: Rap guanine nucleotide exchange factor 3 (Homo sapiens) (UniProt O95398); assay: Confirmatory qHTS for agonist of cAMP-regulated guanine nucleotide exchange factor 3 (EPAC1) (AID 1645881); also: nearly all actives have a fitted effect of over 75% in size; also: potency is read from the fitted curve at half-maximal effect;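 as to activation: EPAC1 catalysed release of BODIPY-GDP from Rap1B seen as fluorescence loss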
[3] = molecular target: Rap guanine nucleotide exchange factor 4 (Homo sapiens) (UniProt Q8WZA2); assay: Confirmatory qHTS for agonist of cAMP-regulated guanine nucleotide exchange factor 4 (EPAC2) (AID 1645884);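 also: nucleotide exchange releases bodipy-GDP from Rap1 and this lowers its fluorescence; nearly all actives have a fitted effect of over 65% in size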; also: potency is read from the fitted curve at half-maximal effect
[4] = molecular target: Rap guanine nucleotide exchange factor 4 (Homo sapiens) (UniProt Q8WZA2); assay: Confirmatory qHTS for antagonist of cAMP-regulated guanine nucleotide exchange factor 4 (EPAC2) (AID 1645885); also: nearly all actives have a fitted effect of over 25% in size; also: potency is read from the fitted curve at half-maximal effect
[5] = molecular target: Rap guanine nucleotide exchange factor 3 (Homo sapiens) (UniProt O95398); assay: Counterscreen qHTS for antagonist of cAMP-regulated guanine nucleotide exchange factor 3 (EPAC1) (AID 1645888);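 also: fluorescence loss as bound BODIPY-GDP is released from Rap1B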
Summary of the method: (§1)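 Rap1B–BODIPY-GDP (250 nM) with 50 uM GDP; compounds pin-transferred to 9.74 nM–152 uM final (activator) or from 7.32 nM upwards (inhibitor). Fluorescence Ex/Em 480/540 nm read at 5 and 30 min, then after adding cAMP or buffer, at room temperature.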

[6] = molecular target: Rap guanine nucleotide exchange factor 3 (Homo sapiens) (UniProt O95398); assay: Counterscreen qHTS for agonist of cAMP-regulated guanine nucleotide exchange factor 3 (EPAC1) (AID 1645889); also: nearly all actives have a fitted effect of over 40% in size; also: potency is read from the fitted curve at half-maximal effect
Summary of the method: as §1

Rap guanine nucleotide exchange factor 4 (Homo sapiens), sequence (Q8WZA2 whole entry, looked up): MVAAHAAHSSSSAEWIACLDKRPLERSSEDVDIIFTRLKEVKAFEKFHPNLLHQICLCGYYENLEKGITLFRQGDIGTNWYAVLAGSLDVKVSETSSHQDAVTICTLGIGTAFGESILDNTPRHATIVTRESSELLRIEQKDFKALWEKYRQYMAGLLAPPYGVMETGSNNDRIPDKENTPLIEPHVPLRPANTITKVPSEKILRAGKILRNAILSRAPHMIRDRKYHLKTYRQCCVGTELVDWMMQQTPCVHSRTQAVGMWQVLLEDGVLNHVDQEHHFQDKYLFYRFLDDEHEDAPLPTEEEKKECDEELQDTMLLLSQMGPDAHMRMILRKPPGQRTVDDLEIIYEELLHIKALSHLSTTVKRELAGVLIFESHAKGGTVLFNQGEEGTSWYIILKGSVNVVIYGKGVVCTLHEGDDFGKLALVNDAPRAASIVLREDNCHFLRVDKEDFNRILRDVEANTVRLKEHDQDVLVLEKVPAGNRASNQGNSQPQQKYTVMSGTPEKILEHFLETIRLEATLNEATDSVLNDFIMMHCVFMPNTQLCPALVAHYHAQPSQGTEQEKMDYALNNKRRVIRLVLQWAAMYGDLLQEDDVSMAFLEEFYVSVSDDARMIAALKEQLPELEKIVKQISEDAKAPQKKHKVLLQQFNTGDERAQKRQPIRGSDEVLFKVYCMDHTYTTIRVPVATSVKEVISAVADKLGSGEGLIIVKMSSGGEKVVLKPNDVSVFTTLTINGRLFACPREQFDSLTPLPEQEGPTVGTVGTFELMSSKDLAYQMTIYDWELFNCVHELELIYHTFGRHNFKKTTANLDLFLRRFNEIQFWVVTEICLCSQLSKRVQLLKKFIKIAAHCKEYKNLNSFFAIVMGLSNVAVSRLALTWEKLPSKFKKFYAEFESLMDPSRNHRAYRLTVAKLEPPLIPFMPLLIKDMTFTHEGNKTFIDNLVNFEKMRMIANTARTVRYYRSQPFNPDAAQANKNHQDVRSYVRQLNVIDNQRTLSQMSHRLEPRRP
Rap guanine nucleotide exchange factor 3 (Homo sapiens), sequence (O95398 whole entry, looked up): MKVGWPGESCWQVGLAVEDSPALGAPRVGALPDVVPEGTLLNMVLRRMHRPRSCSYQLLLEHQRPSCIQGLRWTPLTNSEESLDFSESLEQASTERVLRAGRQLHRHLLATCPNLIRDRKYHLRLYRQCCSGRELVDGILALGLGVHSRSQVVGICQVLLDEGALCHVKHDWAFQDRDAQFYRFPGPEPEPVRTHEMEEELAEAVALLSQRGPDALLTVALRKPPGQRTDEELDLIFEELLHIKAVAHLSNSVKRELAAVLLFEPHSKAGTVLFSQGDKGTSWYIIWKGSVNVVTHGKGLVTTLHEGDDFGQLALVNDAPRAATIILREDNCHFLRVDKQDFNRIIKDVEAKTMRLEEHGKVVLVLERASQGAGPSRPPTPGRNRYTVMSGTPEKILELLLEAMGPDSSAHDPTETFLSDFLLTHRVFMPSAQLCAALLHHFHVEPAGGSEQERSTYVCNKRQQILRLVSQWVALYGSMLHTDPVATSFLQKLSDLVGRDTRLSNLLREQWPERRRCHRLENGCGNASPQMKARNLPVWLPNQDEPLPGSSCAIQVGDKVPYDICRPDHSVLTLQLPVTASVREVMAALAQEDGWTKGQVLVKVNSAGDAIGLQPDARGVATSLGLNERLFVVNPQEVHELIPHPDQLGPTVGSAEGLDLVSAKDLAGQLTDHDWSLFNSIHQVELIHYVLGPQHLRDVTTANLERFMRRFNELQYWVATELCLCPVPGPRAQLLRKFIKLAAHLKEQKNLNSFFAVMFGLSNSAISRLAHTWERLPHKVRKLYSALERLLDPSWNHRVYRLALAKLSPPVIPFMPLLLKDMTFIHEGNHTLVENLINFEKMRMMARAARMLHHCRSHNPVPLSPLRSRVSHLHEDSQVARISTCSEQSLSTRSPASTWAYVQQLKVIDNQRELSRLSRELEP

Cc1cc2c(c(=O)o1)C(c1ccc([N+](=O)[O-])o1)C(C#N)=C(N)O2 (stereo unspecified)
Potency [1]: inactive | Potency [2]: inactive | Potency [3]: inactive | Potency [4]: inactive | Potency [5]: inactive | Potency [6]: inactive

CCC/C(=C1/c2ccccc2C(=O)N1c1ccccc1)c1cnc(OC)nc1
Potency [1]: inactive | Potency [2]: inactive | Potency [3]: inactive | Potency [4]: 37.9 µM (active) | Potency [5]: inactive | Potency [6]: inactive

COc1ccc(C(=O)c2ccccc2)c2c(O)ccc(C(=O)c3ccccc3)c12
Potency [1]: inactive | Potency [2]: inactive | Potency [3]: inactive | Potency [4]: inactive | Potency [5]: inactive | Potency [6]: inactive

COC(=O)c1ccc(NC(=O)CCOc2ccccc2)cc1
Potency [1]: inactive | Potency [2]: inactive | Potency [3]: inactive | Potency [4]: inactive | Potency [5]: inactive | Potency [6]: inactive

CCCCC(Sc1nc2cc3c(cc2c(=O)n1CCCC(=O)NCc1ccc2c(c1)OCO2)OCO3)C(=O)OCC (stereo unspecified)
Potency [1]: inactive | Potency [2]: inactive | Potency [3]: inactive | outcome [4]: inactive [at 12.7 µM] | Potency [5]: inactive | Potency [6]: inactive

COC(=O)C1=CN(c2ccc(F)cc2)C(N)=C(C#N)C1c1cccc(OC)c1OC (stereo unspecified)
Potency [1]: inactive | Potency [2]: inactive | activation [3]: 4.9% [at 17.1 µM, percent relative to cAMP agonist control] | Potency [4]: inactive | activity change, negative = inhibition [5]: -6.52% [at 30.8 µM] | activation [6]: 17% [at 30.8 µM]

COCCNC(=O)c1ccc2c(c1)N(Cc1ccc(C(F)(F)F)cc1)C(=O)c1ccccc1S2
Potency [1]: inactive | Potency [2]: inactive | Potency [3]: inactive | Potency [4]: inactive | Potency [5]: inactive | Potency [6]: inactive

O=C(O)c1cccc(N/N=C/c2cc(Br)cc(Br)c2O)c1
Potency [1]: 75.7 µM (active) | Potency [2]: inactive | Potency [3]: inactive | Potency [4]: 67.5 µM (active) | Potency [5]: inactive | Potency [6]: inactive

Cc1nc(N)sc1C(=O)N1N=N1
Potency [1]: inactive | Potency [2]: inactive | Potency [3]: inactive | Potency [4]: inactive | Potency [5]: inactive | Potency [6]: inactive

Cn1c(=O)cc(N2CCN(C(=O)c3ccco3)CC2)[nH]c1=O
Potency [1]: inactive | Potency [2]: inactive | Potency [3]: inactive | Potency [4]: inactive | Potency [5]: inactive | Potency [6]: inactive

CN(Cc1ccccc1F)c1nc(-c2cccs2)nc2ccccc12
Potency [1]: inactive | Potency [2]: inactive | activation [3]: 0% [at 17.1 µM, percent relative to cAMP agonist control] | Potency [4]: inactive | activity change, negative = inhibition [5]: -18.6% [at 30.8 µM] | activation [6]: 4.35% [at 30.8 µM]

Cc1cc(N=Nc2ccccc2C(=O)O)c(C)c(C)c1O
Potency [1]: 39.8 µM (active) | Potency [2]: inactive | activation [3]: -13.7% [at 17.1 µM, percent relative to cAMP agonist control] | Potency [4]: inactive | activity change, negative = inhibition [5]: -28.9% [at 30.8 µM] | activation [6]: 4.71% [at 30.8 µM]

O=C(NCC1CCCO1)c1ccc(C(=O)NCC2CCCO2)cc1 (stereo unspecified)
Potency [1]: inactive | Potency [2]: inactive | activation [3]: 5.86% [at 17.1 µM, percent relative to cAMP agonist control] | Potency [4]: inactive | activity change, negative = inhibition [5]: -1.36% [at 30.8 µM] | activation [6]: -3.36% [at 30.8 µM]

CC1S/C(=N/N=C2CCC(C(C)(C)C)CC2)NC1=O (stereo unspecified)
Potency [1]: inactive | Potency [2]: inactive | activation [3]: -7.78% [at 17.1 µM, percent relative to cAMP agonist control] | Potency [4]: inactive | activity change, negative = inhibition [5]: 2.96% [at 30.8 µM] | activation [6]: 18.6% [at 30.8 µM]

CC(=O)c1ccc(N2CCN(C(=O)C3CCCN(S(=O)(=O)c4c(C)[nH]c(=O)[nH]c4=O)C3)CC2)cc1 (stereo unspecified)
Potency [1]: inactive | Potency [2]: inactive | Potency [3]: inactive | Potency [4]: inactive | Potency [5]: inactive | Potency [6]: inactive

Cc1ccc2c(c1)C=CC(C#N)N2C(=O)c1ccccc1 (stereo unspecified)
Potency [1]: inactive | Potency [2]: inactive | Potency [3]: inactive | Potency [4]: inactive | Potency [5]: inactive | Potency [6]: inactive

CN1/C(=C\C=C2/SC(=S)NC2=O)C(C)(C)c2ccccc21
Potency [1]: inactive | Potency [2]: 79.4 µM (active) | Potency [3]: 79.4 µM (active) | Potency [4]: 7.57 µM (active) | Potency [5]: inactive | Potency [6]: 70.8 µM (active)

COc1ccccc1OCC(=O)Nc1cccc(S(=O)(=O)NC2=NCCCCC2)c1
Potency [1]: inactive | Potency [2]: inactive | Potency [3]: inactive | Potency [4]: inactive | Potency [5]: inactive | Potency [6]: inactive

C/C=C/C(=O)N1c2ccc(C)cc2C(C)=CC1(C)C
Potency [1]: inactive | Potency [2]: inactive | Potency [3]: inactive | Potency [4]: inactive | Potency [5]: inactive | Potency [6]: inactive

COc1ccccc1/C=C/C=C1\Oc2c(ccc(O)c2CN2CCN(CCO)CC2)C1=O
Potency [1]: inactive | Potency [2]: 100 µM (active) | Potency [3]: 100 µM (active) | Potency [4]: 84.9 µM (active) | Potency [5]: inactive | Potency [6]: 39.8 µM (active)

Cn1c(COc2ccc(Cl)cc2)nc2ccccc2c1=O
Potency [1]: 25.1 µM (active) | Potency [2]: inactive | activation [3]: 4.13% [at 17.1 µM, percent relative to cAMP agonist control] | Potency [4]: inactive | activity change, negative = inhibition [5]: 1.04% [at 30.8 µM] | activation [6]: 5.9% [at 30.8 µM]

CC(C)CCNC1c2ccccc2C(=O)N1Cc1ccccc1 (stereo unspecified)
Potency [1]: inactive | Potency [2]: inactive | activation [3]: 11.2% [at 17.1 µM, percent relative to cAMP agonist control] | Potency [4]: inactive | activity change, negative = inhibition [5]: -10.7% [at 30.8 µM] | activation [6]: 2.24% [at 30.8 µM]

COc1cccc(OCCOc2ccc(/C=C3\C(=N)N4N=C(S(C)(=O)=O)SC4=NC3=O)cc2OC)c1
Potency [1]: 37.9 µM (active) | Potency [2]: inactive | Potency [3]: inactive | Potency [4]: inactive | Potency [5]: inactive | Potency [6]: inactive

COc1cc(/C=C2\SC(=O)NC2=O)ccc1Oc1ccc([N+](=O)[O-])cc1[N+](=O)[O-]
Potency [1]: 42.6 µM (active) | Potency [2]: inactive | Potency [3]: inactive | Potency [4]: inactive | Potency [5]: inactive | Potency [6]: inactive

Cc1ccc(S(=O)(=O)Nc2ccccc2N2CCCCC2)cc1
Potency [1]: inactive | Potency [2]: inactive | activation [3]: 1.85% [at 17.1 µM, percent relative to cAMP agonist control] | Potency [4]: inactive | activity change, negative = inhibition [5]: -22.5% [at 30.8 µM] | activation [6]: 18.9% [at 30.8 µM]

Cc1cc(-c2csc(N)n2)c(C)n1CCC(C)C
Potency [1]: inactive | Potency [2]: inactive | Potency [3]: inactive | Potency [4]: inactive | Potency [5]: inactive | Potency [6]: inactive

CC(C)CS(=O)(=O)C1=NN2C(=N)/C(=C\c3ccc(OC(=O)c4ccco4)cc3)C(=O)N=C2S1
Potency [1]: 37.9 µM (active) | Potency [2]: inactive | Potency [3]: inactive | Potency [4]: inactive | Potency [5]: inactive | Potency [6]: inactive

O=C(NC1CCN(Cc2ccccc2)CC1)c1cn(-c2ccccc2)nc1-c1cccnc1
Potency [1]: inactive | Potency [2]: inactive | Potency [3]: inactive | Potency [4]: inactive | Potency [5]: inactive | Potency [6]: inactive

CCCN(CC(=O)Nc1ccccc1C)C(=O)C1CCN(S(=O)(=O)c2ccccc2C(F)(F)F)CC1
Potency [1]: inactive | Potency [2]: inactive | Potency [3]: inactive | Potency [4]: inactive | Potency [5]: inactive | Potency [6]: inactive

CCOc1ccc(N2C(=O)Nc3ccccc3C2(O)C(=O)NCc2ccc(C)cc2)cc1 (stereo unspecified)
Potency [1]: inactive | Potency [2]: inactive | activation [3]: -4.83% [at 17.1 µM, percent relative to cAMP agonist control] | Potency [4]: inactive | activity change, negative = inhibition [5]: -5.47% [at 30.8 µM] | activation [6]: 7.84% [at 30.8 µM]

CSCCC(NC(=O)c1ccc(Cl)cc1)C(=O)OCC(=O)NCc1ccco1 (stereo unspecified)
Potency [1]: inactive | Potency [2]: inactive | activation [3]: 0.694% [at 17.1 µM, percent relative to cAMP agonist control] | Potency [4]: inactive | activity change, negative = inhibition [5]: -13% [at 30.8 µM] | activation [6]: -1.33% [at 30.8 µM]
